Bioassay records (PubChem)
This is a sample that favours compounds with a hit; in the whole collection about 2.3% have one here.
M1 PAM parental – nonselective activator or artifact in parental CHO-K1 calcium assay | activation, % at 3 µM | ATP EC20, Fluo-8 calcium fluorescence; 0% at ATP EC20, 100% at ATP max | 0.02% of 360,000 active;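 active means activation above the run cutoff, the mean activation of all test compounds plus 3 SD, cut at about 40% in these data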;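 further: peak over basal fluorescence ratio in a 140 s read after ATP addition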
M1 ag – agonists of human M1 muscarinic receptor; P11229; CHO-K1 hM1, Fluo-8 calcium fluorescence, agonist mode; 0% DMSO, 100% acetylcholine EC100; activation, % at 3 µM; 0.33% of 360,000 active; AID 588814;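 active means activation above the run's mean compound activation plus 3 SD, cut at about 16% in these data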;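 further: peak over basal fluorescence ratio within a 140 s kinetic read after compound addition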
Target sequence (P11229 whole entry, looked up): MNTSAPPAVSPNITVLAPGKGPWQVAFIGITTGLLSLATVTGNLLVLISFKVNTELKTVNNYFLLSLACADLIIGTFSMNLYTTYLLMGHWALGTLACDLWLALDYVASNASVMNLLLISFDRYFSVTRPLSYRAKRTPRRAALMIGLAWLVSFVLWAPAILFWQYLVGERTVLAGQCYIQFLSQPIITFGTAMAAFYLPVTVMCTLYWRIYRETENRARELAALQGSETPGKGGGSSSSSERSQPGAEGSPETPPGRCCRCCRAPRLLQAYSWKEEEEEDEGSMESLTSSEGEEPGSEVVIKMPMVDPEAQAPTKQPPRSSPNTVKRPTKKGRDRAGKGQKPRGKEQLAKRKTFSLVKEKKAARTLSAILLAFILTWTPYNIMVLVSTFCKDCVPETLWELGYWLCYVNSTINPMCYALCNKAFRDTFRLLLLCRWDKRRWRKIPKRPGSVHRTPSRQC
M1 PAM – human CHRM1 positive allosteric modulation. AID 588819. 0.088% of 360,000 active. P11229. CHO-K1 hM1, Fluo-8 calcium fluorescence, ACh EC20; 0% = ACh EC20, 100% = maximal ACh. activation, % at 3 µM; in the data active means activation above about 19%, passing the limit was not always enough
M1 antag – blocks human M1 muscarinic receptor; 1.3% of 360,000 active; CHO-K1 hM1, Fluo-8 calcium fluorescence, ACh EC80 antagonist; inhibition, % at 3 µM; P11229;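 active means percent inhibition above its own plate's cutoff, namely the mean of that plate's compound wells plus 3 SD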;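 further: peak over basal fluorescence ratio during 140 s after agonist addition; 0% = ACh EC80 plus DMSO and 100% = DMSO alone without agonist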
CHO-K1 Ca ag – M1 agonist counterscreen hit in parental CHO-K1 cells. Fluo-8 calcium fluorescence; scaled to maximal ATP response, vehicle zero. 0.48% of 360,000 active. activation, % at 3 µM; in the data active means activation above about 15%;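 further: untransfected CHO-K1 host cells lacking M1 receptor as counterscreen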
CHO-K1 Ca antag – nonselective inhibitor or artifact in parental CHO-K1 cells; ATP-induced calcium, Fluo-8 fluorescence; inhibition, % at 3 µM; 0.6% of 360,000 active;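 active means inhibition above a per-plate cutoff, the plate's mean sample inhibition plus 3 SD, cut at about 24% in these data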;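 further: 0% = DMSO plus EC80 ATP and 100% = DMSO alone without ATP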
Active calls of the source: *.

SMILES	M1 PAM parental	M1 ag	M1 PAM	M1 antag	CHO-K1 Ca ag	CHO-K1 Ca antag
CCOC(=O)C1CCCN(C2CC(=O)N(c3cccc(C(F)(F)F)c3)C2=O)C1 (configuration not stated)	17.5	65.1*	-21.9	39.6*	0.3	-3.1
CCOC(=O)c1ccc(NC(=O)CSc2nc3cccnc3n2C)cc1	-7.6	0.5	-8.1	19.1	1.3	34.1*
CC1(C(=O)Nc2cccc3cccnc23)CCN1Cc1csc2ccccc12 (configuration not stated)	50.6*	-2.9	-0.4	-6.5	1.2	-35.6
CCOC(=O)C1CCCN(C2CC(=O)N(c3ccc(N4C(=O)CC(N5CCCC(C(=O)OCC)C5)C4=O)cc3)C2=O)C1 (configuration not stated)	13.9	38.8*	-20.8	9.0	0.1	-5.9
Cc1cc(C)c(S(=O)(=O)Nc2ncn[nH]2)cc1C	-17.1	1.9	3.2	8.4	0.0	2.2
CCOC(=O)/C=C1\SCC(=O)N1CC(=O)NC12CC3CC(CC(C3)C1)C2	-5.8	-1.7	-9.2	17.8	0.0	24.4*
CC(Oc1ccc(Br)cc1)C(=O)Nc1ccc(S(=O)(=O)NC2=NCCCCC2)cc1 (configuration not stated)	-12.2	28.8*	-8.2	17.5	23.2*	-3.5
CCN(CC)c1ccc(C(=O)OCc2c(C)noc2C)cc1	15.0	-6.2	-2.2	0.5	11.8	-5.3
Cc1nc2ccccc2nc1OCC(=O)Nc1cc(C(F)(F)F)ccc1N1CCOCC1	-0.6	-2.4	-8.6	-13.4	1.7	12.1
OC12CCCCC1C(c1ccc3c(c1)OCO3)N(Cc1cccc(F)c1)CC2 (configuration not stated)	20.6	-2.0	8.0	-7.9	0.7	-6.3
C/C(CC(C)C)=N\NC(=O)Nc1ccccc1	21.3	-5.6	7.4	-5.6	0.3	-10.8
COc1ccc(C2CC(c3cccs3)=NN2C(=O)CSc2nnnn2C)cc1OC (configuration not stated)	7.8	-3.3	-6.4	8.0	15.3*	5.6
O=C(O)c1ccc(COc2ccc3ccccc3c2/C=C2/NC(=O)N(c3ccccc3)C2=O)cc1	11.2	-4.6	-1.5	17.3	0.0	-1.1
COc1ccccc1CNC(=O)COC(=O)C1CCN(S(=O)(=O)c2ccccc2)CC1	9.4	-2.5	7.5	-13.4	0.4	12.1
Cc1ccc(-n2c(C)nc3c(cnn3-c3ccc(F)cc3)c2=O)cc1C	12.3	1.2	-12.1	29.0*	3.7	-2.8
O=C(c1ccco1)N1CCN(C(=O)c2ccco2)CC1	10.7	-0.7	-5.8	11.5	1.0	0.4
Nc1cc(=O)[nH]n1C1CCN(c2ccccc2)CC1	-5.4	-0.4	3.1	-4.6	-0.6	26.2*
Cn1nc(C(C)(C)C)cc1C(=O)N1CCCCC1c1cc(C(=O)Nc2ccccc2Cl)no1 (configuration not stated)	-10.3	-1.7	2.1	-1.2	0.9	24.1*
NC1=NC(=O)/C(=C/c2cn(Cc3ccccc3)c3ccccc23)S1	-11.9	1.5	3.6	3.2	-0.2	15.3
CNC(=O)N1c2ccccc2CCc2ccccc21	10.2	-2.3	3.5	-10.8	-0.2	-6.6
CCC(C)c1c(O)nc(SCC(=O)N2CCCCC2)[nH]c1=O (configuration not stated)	11.3	0.3	1.0	1.8	0.8	-6.0
COc1ccccc1NC(=O)CSc1nc2ccccc2cc1Cc1ccccc1	41.7*	-6.1	-0.7	1.4	0.8	-10.7
Cc1ccc(C)c(NC(=O)Cn2cnc3c(oc4ccccc43)c2=O)c1	-0.9	-4.5	0.4	2.5	0.1	-2.4
CCCS(=O)(=O)NC(=O)C1(C)CCCN(C(=O)c2ccccc2F)C1 (configuration not stated)	-9.1	-1.0	-4.9	0.5	-0.3	-6.6
COc1cc(/C=N/N2C(=O)CSC2=S)cc(Br)c1O	-3.4	55.4*	-12.5	37.7*	48.4*	19.3
SMILES	M1 PAM parental	M1 ag	M1 PAM	M1 antag	CHO-K1 Ca ag	CHO-K1 Ca antag
CCc1nc2c(OCc3ccc(F)c(F)c3)cccn2c1N(C)C(=O)C1CC1	-1.9	-9.2	-9.6	24.7*	-0.3	6.5
CN1CCN(CCNC(=O)c2ccc3nc(-c4ccc(F)cc4)c(-c4ccc(F)cc4)nc3c2)CC1	19.9	-5.5	-21.0	45.4*	1.9	-15.2
O=C(Nc1ccc2c(c1)OCO2)c1ccccc1	5.9	-5.4	-0.3	-1.1	0.3	-14.5
O=C1c2ccccc2C(=O)N1CN(C(=O)c1ccccc1)c1ccc(O)cc1	5.7	-3.6	7.5	5.4	22.3*	12.4
CCOC(=O)Cc1csc(/N=C/c2c(O)n(-c3ccccc3C(F)(F)F)c(=O)c3ccccc23)n1	3.9	0.2	-14.1	25.3	3.9	12.8
COc1ccccc1CNC(=O)COc1cc2c(c3oc(=O)cc(C)c13)CCC(C)(C)O2	-14.1	-5.0	-24.9	33.5*	1.4	0.7
CN1CCN(CCC=C2c3ccccc3Sc3ccc(S(=O)(=O)N(C)C)cc32)CC1	-3.0	-3.4	-8.9	-13.0	2.2	-2.7
Cc1nc2scc(C)n2c(=O)c1S(=O)(=O)NCC1CCN(Cc2ccc(Cl)cc2)CC1	4.3	-6.0	-23.4	44.0*	0.8	-5.2
CC1CCCCC12NC(=O)N(CC(=O)NCc1cccs1)C2=O (configuration not stated)	-4.7	-4.7	0.6	-4.8	1.8	25.1*
O=C(NC(NC(=S)Nc1ccccc1)C(Cl)(Cl)Cl)c1cccc(Cl)c1 (configuration not stated)	-10.3	3.8	-16.4	29.8*	14.4	31.9*
Cc1cc(C(=O)CSc2nc3ccccc3c(=O)[nH]2)c(C)n1CC1CCCO1 (configuration not stated)	1.6	-1.9	-10.3	25.4	17.3*	23.7*
CCNC(=S)NC1CC2CCCC(C1)N2CCc1ccccc1 (configuration not stated)	10.1	-8.3	-27.5	72.4*	0.2	-6.8
CCCCCC(=O)N1C[C@H](n2cc(COC(=O)c3ccccc3)nn2)[C@@H](O)C[C@@H]1c1ccc(OC)cc1	-10.9	-2.0	-0.3	-6.0	0.2	23.0
CC(NC(=O)c1ccccc1NC(=O)CN1CCc2ccccc2C1)c1ccccc1 (configuration not stated)	40.3*	4.3	3.0	-1.7	7.1	-13.2
CCOC(=O)c1c(-c2ccccc2)nnn1-c1nc(OCC)nc(N2CCCCC2)n1	-1.0	-4.2	-9.5	3.1	7.7	53.8*
COc1ccc(OC)c(C=C2CCc3ccccc3C2=O)c1	3.2	-10.8	4.3	-0.2	-0.4	-0.6
Cc1cc2nnc(SC(C)C)n2c2ccccc12	-1.1	-1.9	-9.6	33.2*	0.4	-2.7
CCN(CC)CCCN(Cc1cc2cc3c(cc2[nH]c1=O)OCO3)C(=S)NCCCOC	-22.1	-8.5	3.5	-0.4	-0.2	24.3*
